# In PubChem BioAssay (NCATS):
# Unmarked numbers belong to inactive results. Inconclusive results are not listed. A call without a number means that no potency is given here. Calls of active or inactive are those of the source. Calls come from the whole dose curve; as a rule, active = well fitted curve in the direction sought with a large enough effect; inconclusive = small, poorly fitted or top-dose-only effect, or another doubt; inactive = no such curve, though single readings can be large; an effect the other way counts as inactive or inconclusive.
# System: Nanoluciferase (engineered Oplophorus gracilirostris luciferase)
# Test: Primary Nanoluciferase (NLuc) qHTS assay for identification of artifact compounds. (AID 1845222);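 note: NLuc secreted into diluted conditioned medium of S16 cells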
# Conditions: NLuc-conditioned medium, Nano-Glo luminescence, 5 min; series mostly up to 54.1 µM
# Summary of the method: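 qHTS format, against NLuc in S16 cell-conditioned medium. Nano-Glo substrate 1:100 was added after 15 min at room temperature. Luminescence was taken after a further 5 min.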
SMILES,Potency,"activity, negative = inhibition"
O=C(NCCCCN1CCN(c2cccc(Cl)c2Cl)CC1)c1cc2ccccc2s1,inactive,
O=C(NCc1nc2ccccc2c(=O)n1-c1ccc(F)cc1)Nc1ccc(Cl)c(C(F)(F)F)c1,inactive,
CC/C=C\CC1C(=O)C=CC1(CCCCC1CCC(=O)O1)OC(C)=O (stereo not drawn),inactive,
C=C1C(=O)O[C@@H]2[C@H]1CC(=O)[C@H](C)[C@@](O)(C(=O)/C=C/C)[C@H]2OC(=O)C(C)CC (stereo partly drawn),inactive,
CC(C)CCNC(=O)c1ccc2c(c1)nc(Nc1n[nH]c3ccc(-c4ccccc4OC(F)(F)F)cc13)n2C1CCC(O)CC1 (stereo not drawn),inactive,
C=C1C(=O)O[C@@H]2C[C@H](C)C3=CC(=O)[C@H](O)[C@@]3(C)C[C@H]12,inactive,
CCOC(=O)N1CCC(N2CCC[C@@H](NC(=O)c3ccccc3C)C2)CC1,inactive,
C=C1C(=O)O[C@H]2C1CCC(C)=C1C(=O)C=C(C)[C@@]12O (stereo partly drawn),inactive,
Cc1cc2sc(NC(=O)Cc3ccccc3)nc2cc1Cl,inactive,
C/C=C(/C)C(=O)OC1C=C2C3C(C)C(C)C(OC(=O)C(C)C(C)O)CC3(C)CCC2(C)C2(C)CC(OC(C)=O)C3C(C)(C)C(O)C(=O)CC3(C)C12 (stereo not drawn),inactive,
C/C(=C\CCC(C)C1=CCC2(C)OC3=C(CC12)C(=O)C(O)CC3)CO (stereo not drawn),inactive,
CC(=O)C1(C)CCC2C3C=C(C)C4=CC(=O)CCC4(C)C3CCC21C (stereo not drawn),inactive,
O=C(N[C@@H]1CCCc2c1cnn2-c1ccc(F)cc1F)c1ccccn1,inactive,
C=C1C(=O)O[C@H]2C[C@@H](C)[C@@H]3CCC(=O)[C@@]3(C)C[C@H]12,inactive,
CN(C)c1ccnc2sc3c(=O)n(N4CCCCCC4)cnc3c12,inactive,
CC(=O)NC(C(=O)O[C@H]1CCC(C)(C)[C@@H]2CC=C3C(=O)OCC3(O)[C@@]12C)C(C)C (stereo partly drawn),inactive,
COc1cc(NC(=O)c2cccc(-n3cc(NC(=O)Nc4cccc(C)c4)cn3)c2)cc(OC)c1OC,inactive,
CCN1CCN(Cc2ccc(C(=O)Nc3ccc(C)c(Oc4ccc5c(c4)CC(=O)N5)c3)cc2C(F)(F)F)CC1,inactive,
CNc1nc(NCc2ccc(NS(C)(=O)=O)cc2Cl)cc(-c2ccccn2)n1,inactive,
CC(=O)OC1[C@H]2[C@@H](C[C@@H](C)[C@@H]3C=CC(=O)[C@@]13C)OC(=O)[C@@H]2C (stereo partly drawn),inactive,

SMILES,Potency,"activity, negative = inhibition"
CCCCOc1ccc(S(=O)(=O)n2c(C)nc3ccccc32)cc1,inactive,
O=C(N[C@H]1CCC[C@H](CO)C1)C1CCN(c2nc3cc(Cl)c(-c4ccc(Cl)cc4)cc3o2)CC1,inactive,
Cc1ccc(NC(=O)N2CCN(c3nc(N)nc4sc(-c5cccnc5)nc34)CC2)cc1,inactive,
C/C=C(\C)C(=O)O[C@H]1C=CC(=O)O[C@H]1/C=C/[C@@H](O)[C@H](C)O,inactive,
FC(F)(F)c1ccccc1-c1cc(C(F)(F)F)c2nc(C3=NOC4(CCCCC4)C3)[nH]c2c1,inactive,
COc1ccc(-c2cnc3c(-c4cccc5ncccc45)cnn3c2)cc1,inactive,
O=c1[nH]c2ccc(C#CCN3CCC(Cc4ccccc4)CC3)cc2[nH]1,inactive,
CC1OC(OC2C(O)COC(O[C@@H]3[C@@H](O)[C@@H](O)[C@H](OC4C(OC(=O)[C@]56CCC(C)(C)CC5C5=CCC7[C@@]8(C)C[C@H](O)[C@H](OC9OC(CO)C(O)C(O)C9O)[C@@](C)(CO)C8[C@H](O)C[C@@]7(C)[C@]5(C)CC6)OCC(O)C4O)O[C@H]3C)C2O)C(O)C(O)C1O (stereo partly drawn),,-5.56% [at 11.6 µM]
CO[C@@H]1[C@H](O)CCC2(CO2)[C@H]1[C@@]1(C)O[C@@H]1CC=C(C)C (stereo partly drawn),inactive,
O=C(NCCN1CCN(c2cccc3c2OCCO3)CC1)c1ccc(F)cc1,inactive,
CCCC(Nc1nc(-c2ccc(NC(=O)NCC)c(OC)c2)ncc1C)c1cccnc1 (stereo not drawn),inactive,
O=C(N[C@H](Cc1cscn1)C(=O)N[C@@H](CC1CCCCC1)[C@@H](O)[C@@H](O)C1CC1)c1nc2ccccc2[nH]1,inactive,
CC(C)=CCCC1(C)/C=C/C(OC(=O)C=C(C)C)C(C)(O)/C=C/C(=O)/C(CO)=C\C1 (stereo not drawn),inactive,
C=CCCN1CCC2(CC1)CN(C(=O)c1c(F)cccc1F)c1ccc(Cl)cc12,inactive,
O=C(Nc1ccn(Cc2ccc(O)cc2C(F)(F)F)n1)c1c(F)cccc1F,inactive,
COC(=O)c1ccnc(-c2cc(C(=O)Nc3ccc(C4(N)CC4)cc3)ccn2)c1,inactive,
CCCC(=O)C1(c2ccccc2)CCN(C(=O)[C@@H](Cc2ccc(OC)cc2)NC(=O)[C@@H](N)Cc2cncn2C)CC1,inactive,
COc1cc(O)c2c(c1)C1OC1C[C@H](O)[C@H](O)C(=O)/C=C\C[C@H](C)OC2=O (stereo partly drawn),inactive,
Cc1ccc(-c2c(C(=O)CCl)n(CCCO)c3ncnc(N)c23)cc1,inactive,

# System: not listed separately
# Test: Primary redox qHTS assay for identification of artifact compounds. (AID 1845223); note: potency is the fitted concentration of half-maximal effect
# Conditions: Amplex Red/HRP redox cycling with DTT, fluorescence; series mostly up to 53.8 µM
# Summary of the method: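 Redox-cycling detection via DTT (250 uM final) oxidation coupled to Amplex Red (25 uM)/HRP (250 mU/mL) in HBSS. 15 min preincubation plus 30 min after DTT, room temperature. Ex/Em 525/598 nm; 4-parameter Hill fit against DMSO and 10 uM DA3003.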
SMILES,Potency,redox activity (% of DA3003)
O=C(NCCCCN1CCN(c2cccc(Cl)c2Cl)CC1)c1cc2ccccc2s1,inactive,
O=C(NCc1nc2ccccc2c(=O)n1-c1ccc(F)cc1)Nc1ccc(Cl)c(C(F)(F)F)c1,inactive,
CC/C=C\CC1C(=O)C=CC1(CCCCC1CCC(=O)O1)OC(C)=O (stereo not drawn),inactive,
C=C1C(=O)O[C@@H]2[C@H]1CC(=O)[C@H](C)[C@@](O)(C(=O)/C=C/C)[C@H]2OC(=O)C(C)CC (stereo partly drawn),inactive,
CC(C)CCNC(=O)c1ccc2c(c1)nc(Nc1n[nH]c3ccc(-c4ccccc4OC(F)(F)F)cc13)n2C1CCC(O)CC1 (stereo not drawn),inactive,
C=C1C(=O)O[C@@H]2C[C@H](C)C3=CC(=O)[C@H](O)[C@@]3(C)C[C@H]12,inactive,
CCOC(=O)N1CCC(N2CCC[C@@H](NC(=O)c3ccccc3C)C2)CC1,inactive,
C=C1C(=O)O[C@H]2C1CCC(C)=C1C(=O)C=C(C)[C@@]12O (stereo partly drawn),inactive,
Cc1cc2sc(NC(=O)Cc3ccccc3)nc2cc1Cl,inactive,
C/C=C(/C)C(=O)OC1C=C2C3C(C)C(C)C(OC(=O)C(C)C(C)O)CC3(C)CCC2(C)C2(C)CC(OC(C)=O)C3C(C)(C)C(O)C(=O)CC3(C)C12 (stereo not drawn),inactive,
C/C(=C\CCC(C)C1=CCC2(C)OC3=C(CC12)C(=O)C(O)CC3)CO (stereo not drawn),inactive,
CC(=O)C1(C)CCC2C3C=C(C)C4=CC(=O)CCC4(C)C3CCC21C (stereo not drawn),inactive,
O=C(N[C@@H]1CCCc2c1cnn2-c1ccc(F)cc1F)c1ccccn1,inactive,
C=C1C(=O)O[C@H]2C[C@@H](C)[C@@H]3CCC(=O)[C@@]3(C)C[C@H]12,inactive,
CN(C)c1ccnc2sc3c(=O)n(N4CCCCCC4)cnc3c12,inactive,
CC(=O)NC(C(=O)O[C@H]1CCC(C)(C)[C@@H]2CC=C3C(=O)OCC3(O)[C@@]12C)C(C)C (stereo partly drawn),inactive,
COc1cc(NC(=O)c2cccc(-n3cc(NC(=O)Nc4cccc(C)c4)cn3)c2)cc(OC)c1OC,inactive,
CCN1CCN(Cc2ccc(C(=O)Nc3ccc(C)c(Oc4ccc5c(c4)CC(=O)N5)c3)cc2C(F)(F)F)CC1,inactive,
CNc1nc(NCc2ccc(NS(C)(=O)=O)cc2Cl)cc(-c2ccccn2)n1,inactive,
CC(=O)OC1[C@H]2[C@@H](C[C@@H](C)[C@@H]3C=CC(=O)[C@@]13C)OC(=O)[C@@H]2C (stereo partly drawn),inactive,

SMILES,Potency,redox activity (% of DA3003)
CCCCOc1ccc(S(=O)(=O)n2c(C)nc3ccccc32)cc1,inactive,
O=C(N[C@H]1CCC[C@H](CO)C1)C1CCN(c2nc3cc(Cl)c(-c4ccc(Cl)cc4)cc3o2)CC1,inactive,
Cc1ccc(NC(=O)N2CCN(c3nc(N)nc4sc(-c5cccnc5)nc34)CC2)cc1,inactive,
C/C=C(\C)C(=O)O[C@H]1C=CC(=O)O[C@H]1/C=C/[C@@H](O)[C@H](C)O,inactive,
FC(F)(F)c1ccccc1-c1cc(C(F)(F)F)c2nc(C3=NOC4(CCCCC4)C3)[nH]c2c1,inactive,
COc1ccc(-c2cnc3c(-c4cccc5ncccc45)cnn3c2)cc1,inactive,
O=c1[nH]c2ccc(C#CCN3CCC(Cc4ccccc4)CC3)cc2[nH]1,inactive,
CC1OC(OC2C(O)COC(O[C@@H]3[C@@H](O)[C@@H](O)[C@H](OC4C(OC(=O)[C@]56CCC(C)(C)CC5C5=CCC7[C@@]8(C)C[C@H](O)[C@H](OC9OC(CO)C(O)C(O)C9O)[C@@](C)(CO)C8[C@H](O)C[C@@]7(C)[C@]5(C)CC6)OCC(O)C4O)O[C@H]3C)C2O)C(O)C(O)C1O (stereo partly drawn),,3.65% [at 11.5 µM]
CO[C@@H]1[C@H](O)CCC2(CO2)[C@H]1[C@@]1(C)O[C@@H]1CC=C(C)C (stereo partly drawn),inactive,
O=C(NCCN1CCN(c2cccc3c2OCCO3)CC1)c1ccc(F)cc1,inactive,
CCCC(Nc1nc(-c2ccc(NC(=O)NCC)c(OC)c2)ncc1C)c1cccnc1 (stereo not drawn),inactive,
O=C(N[C@H](Cc1cscn1)C(=O)N[C@@H](CC1CCCCC1)[C@@H](O)[C@@H](O)C1CC1)c1nc2ccccc2[nH]1,inactive,
CC(C)=CCCC1(C)/C=C/C(OC(=O)C=C(C)C)C(C)(O)/C=C/C(=O)/C(CO)=C\C1 (stereo not drawn),inactive,
C=CCCN1CCC2(CC1)CN(C(=O)c1c(F)cccc1F)c1ccc(Cl)cc12,inactive,
O=C(Nc1ccn(Cc2ccc(O)cc2C(F)(F)F)n1)c1c(F)cccc1F,inactive,
COC(=O)c1ccnc(-c2cc(C(=O)Nc3ccc(C4(N)CC4)cc3)ccn2)c1,inactive,
CCCC(=O)C1(c2ccccc2)CCN(C(=O)[C@@H](Cc2ccc(OC)cc2)NC(=O)[C@@H](N)Cc2cncn2C)CC1,inactive,
COc1cc(O)c2c(c1)C1OC1C[C@H](O)[C@H](O)C(=O)/C=C\C[C@H](C)OC2=O (stereo partly drawn),inactive,
Cc1ccc(-c2c(C(=O)CCl)n(CCCO)c3ncnc(N)c23)cc1,15 µM (active),
